Screening results deposited in PubChem by National Center for Advancing Translational Sciences (NCATS).
MARV entry inh: qHTS for inhibitors of binding or entry into cells for Marburg Virus. Marburg virus pseudotyped entry inhibition, cell reporter. Potency, µM (titrated, usually from 37.8 µM), for the others: at the top dose activity change, negative = inhibition, hits mostly inhibitors. 1.8% of 300,000 active. AID 540276, 2011; calls by dose curve; tested in HEK293 cells
AmpC detergent: qHTS Inhibitors of AmpC Beta-Lactamase (assay with detergent); P00811; AmpC hydrolysis of nitrocefin, absorbance 480 nm, 0.01% Triton; Potency, µM (doses to about 114 µM), inactives show at the top dose activity change, negative = inhibition, hits mostly inhibitors; 0.041% of 370,000 active; AID 485294, 2010;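 note: 0% = no-compound wells and -100% = no-enzyme wells; nearly all actives have a fitted effect of over 25% in size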
Target sequence (P00811 whole entry, looked up): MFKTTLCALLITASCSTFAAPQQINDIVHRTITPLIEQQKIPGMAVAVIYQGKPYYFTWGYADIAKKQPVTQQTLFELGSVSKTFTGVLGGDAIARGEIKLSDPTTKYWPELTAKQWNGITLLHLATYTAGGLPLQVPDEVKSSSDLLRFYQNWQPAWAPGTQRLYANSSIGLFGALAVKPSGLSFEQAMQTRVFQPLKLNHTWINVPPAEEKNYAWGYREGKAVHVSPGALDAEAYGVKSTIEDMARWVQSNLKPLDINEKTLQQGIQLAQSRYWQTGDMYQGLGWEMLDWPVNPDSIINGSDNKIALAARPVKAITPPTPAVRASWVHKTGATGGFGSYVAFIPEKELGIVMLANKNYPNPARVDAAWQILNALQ
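AmpC (5.3 nM in the dispensed reagent) in 20 mM phosphate pH 7.0 with 0.01% (detergent screen) or 0.0001% Triton X-100 was preincubated with compounds for 15 min at room temperature. Nitrocefin was then added from an 800 uM solution, and hydrolysis was followed at 480 nm.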
Lassa entry inh: qHTS for Inhibitors of binding or entry into cells for Lassa Virus; Lassa virus pseudotype entry inhibition, cell reporter; Potency, µM (series often up to 37.9 µM), for inactives: at the highest dose activity change, negative = inhibition, actives largely listed as inhibitors; 1.2% of 300,000 active; AID 540256, 2011; calls by dose curve; tested in HEK293 cells; note: nearly all actives have a fitted effect of over 50% in size
AMA1-RON2 inh: qHTS for Inhibitors of AMA1-RON; Towards Development of Antimalarial Drug Lead: Primary Screen | AID 720542, 2013 | Plasmodium falciparum AMA1 (3D7) - RON2 peptide interaction | AlphaScreen AMA1-biotinylated RON2 peptide binding | Potency, µM (titrated, usually from 58.2 µM), for inactives: top-dose activity change, negative = inhibition, actives largely listed as inhibitors | 0.2% of 360,000 active;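 note: 0% = vehicle wells and -100% = peptide control; nearly all actives have a fitted effect of over 45% in size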
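AMA1 (3D7) with his tag at 25 nM final met compounds first, then biotinylated RON2 peptide at 25 nM; detection used donor plus acceptor beads, 10 µg/mL apiece, read by AlphaScreen after 30 min at room temperature.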
AmpC no deterg: qHTS Inhibitors of AmpC Beta-Lactamase (assay without detergent). Potency, µM (highest dose often 57.1 µM), inactives show at the top dose activity change, negative = inhibition, usual class: inhibitors. 0.52% of 330,000 active. AmpC nitrocefin hydrolysis, absorbance 480 nm, 0.0001% Triton. P00811;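 note: plate controls were no compound for no effect and no enzyme for full effect; nearly all actives have a fitted effect of over 20% in size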
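AmpC (5.3 nM in the dispensed reagent) in 20 mM phosphate pH 7.0 with 0.01% (detergent screen) or 0.0001% Triton X-100 was preincubated with compounds for 15 min at room temperature. Nitrocefin was then added from an 800 uM solution, and hydrolysis was followed at 480 nm.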
Starred values were filed as active, the others as inactive; ? = inconclusive; / = no result given; [ ] = dose if it differs, or a comment. A selection: hits, their analogues and other compounds. The true share with any hit is near 2.3%. Unless noted, calls come from the whole dose curve; as a rule, active = well fitted curve in the direction sought with a large enough effect; inconclusive = small, poorly fitted or top-dose-only effect, or another doubt; inactive = no such curve, though single readings can be large; an effect the other way counts as inactive or inconclusive. Unless noted, % is set by controls: 0 for no effect and ±100 for the full control effect; potency is the fitted concentration of half-maximal effect.

SMILES	MARV entry inh	AmpC detergent	Lassa entry inh	AMA1-RON2 inh	AmpC no deterg
Oc1ccc(CNc2ccc(C(F)(F)F)cc2Cl)c2cccnc12	/	-8%	/	/	-31%
O=C(Cn1c(=O)oc2cc(S(=O)(=O)N3CCCC3)ccc21)N1CCN(c2ccccn2)CC1	-8%	?	/	-5%	7.9µM*
CC1CCN(S(=O)(=O)c2cccc(C(=O)NCC3CCCO3)c2)CC1 (configuration not stated)	29%[46.1 µM]	3%	6.3µM*	0%	-2%
Cc1ccc(-n2nnc3c(sc4nc(C)c(C)cc43)c2=O)cc1Cl	-21%[46.1 µM]	17%	10%[46.1 µM]	/	/
Cc1ccc(/C=C/C(=O)Nc2ccccc2C(N)=O)cc1	13µM*	3%	?	17%	-27%
CCN(CC)c1ccc(/C=N\N2CCN(Cc3ccc(C)cc3)CC2)cc1	-9%[46.1 µM]	-10%	-7%	8.9µM*	24%
CN(C)c1ccc(Cc2cc3c(O)ccc(O)c3cc(Cc3ccc(N(C)C)cc3)c2=O)cc1	?	/	-28%	11µM*	/
Cn1c2c(c(=O)n(C)c1=O)[C@@](NC(=O)C(C)(C)C)(C(F)(F)F)C(=O)N2	-3%	/	/	/	/
COc1cc2c(cc1NC(=O)CN(C)Cc1nc3ccccc3c(=O)[nH]1)oc1ccccc12	23µM*	-3%	?	19%	8%
CCN(CC)S(=O)(=O)c1cc(NC(=O)[C@@H](NC(N)=O)C(C)C)ccc1C	7%[46.1 µM]	4%	-17%	-11%	-23%
O=C(Nc1nccs1)c1ccc2ccccc2n1	?	-12%	8.9µM*	39%	1%
c1ccc2nc(-c3nc4ccccc4o3)ccc2c1	?	-2%	2.3µM*	18%	-6%
Cn1c(=O)c2[nH]c(CCCCCCCCc3nc4ccccc4[nH]3)nc2n(C)c1=O	?	/	11µM*	-6%	/
CC(Sc1ccc(S(=O)(=O)N2CCOCC2)cn1)C(=O)Nc1ccc(Cl)cc1Cl (configuration not stated)	/	-8%	/	-1%	-27%
CCOC(=O)c1[nH]c2ccc(OC)cc2c1NC(=O)CCN1CCC[C@@H](C)C1	3%[46.1 µM]	/	/	/	/
CN1CCN(CCCNC(=O)c2ccc(CSCc3cccc(Cl)c3)o2)CC1	?	1%	11µM*	-6%	77%
C=C(C)COc1ccc(-c2[nH]ncc2-c2ccc(OC)cc2)c(O)c1	/	-3%	/	79%	-54%
Cc1ccc(CSCCNC(=O)c2ccc(N(C)S(=O)(=O)c3ccccc3)cc2)cc1	?	-9%	?	-3%	-3%
O=C(CCCN1CC=C(N2C(=O)N=C3C=CC=CC32)CC1)c1ccc(F)cc1 (configuration not stated)	-2%	/	/	/	/
COc1cccc(C2C(C#N)=C(N)Oc3cc(C)n(Cc4ccco4)c(=O)c32)c1 (configuration not stated)	-16%	?	-13%	14%	-37%
CC(C)(C)C(=O)Nc1cc2nn(-c3ccccc3)nc2cc1Cl	0.41µM*	-1%	1.5µM*	37%	-14%
Nc1ccccc1Nc1cc(-c2ccccc2)[nH]n1	?	1%	-13%	-10%	1.1µM*
CNC(=O)C1CCC(Cn2c(=O)c3sccc3n(Cc3ccccc3)c2=O)CC1 (configuration not stated)	/	16%	0%[46.1 µM]	/	/
CC1=C2[C@H](O)[C@H]([C@@H](C)C(=O)NCCC(C)C)CC[C@@]2(C)C=CC1=O	23%[14.2 µM]	/	/	/	/
CCCCC(=NCCc1c(C)[nH]c2ccc(OC)cc12)C1=C(O)CC(c2ccccc2)CC1=O (configuration not stated)	7.9µM*	1%	?	-26%	-22%
SMILES	MARV entry inh	AmpC detergent	Lassa entry inh	AMA1-RON2 inh	AmpC no deterg
CCOC(=O)c1c(-c2cccs2)csc1NC(=O)CN1CC(C)OC(C)C1 (configuration not stated)	11µM*	1%	?	-13%	153%
N#C/C(C(=O)NCc1ccccc1)=C1\S[C@H](CCO)C(=O)N1c1ccccc1	-5%[46.1 µM]	/	/	/	/
COc1ccc(C(=O)c2coc3ccc(O)c(CN4CCCC4)c23)cc1	/	?	/	-8%	-17%
CCOc1ccc(/C=C/C(=O)c2cc(Br)ccc(=O)c2O)cc1	?	?	?	?	32µM*
O=c1oc2cc(O)c(Cl)cc2c2ccccc12	?	-6%	12%	2%	-20%
O=C(COc1ccccc1Cl)N(Cc1cccs1)C1CCS(=O)(=O)C1 (configuration not stated)	13%[46.1 µM]	-6%	0.5µM*	14%	-8%
CC(NC(=O)c1cccs1)C(c1cccs1)N1CCN(Cc2ccccc2)CC1 (configuration not stated)	?	-6%	?	-4%	10%
CCCCN(CC)CCCNC(=S)Nc1ccc2nc(N3CCN(CC)CC3)cc(C)c2c1	3.5µM*	0%	?	-4%	2%
CC(C)CNC(=O)c1coc(=O)c(Br)c1	?	-1%	16µM*	4%	-3%
CCc1ccc(Nc2ncc3c(n2)CC(C)CC3=O)cc1 (configuration not stated)	?	-3%	?	1%	-12%
O=C(Nc1ccc(F)cc1)c1cc(S(=O)(=O)Nc2ccc(F)cc2)cs1	-29%	-9%	?	-23%	-41%
COc1cc(SC)ccc1C(=O)Nc1cccc(C)n1	10µM*	1%	8.9µM*	0%	-1%
Cc1ccccc1C(=O)N1[C@@H](C(C)C)COc2cc(Br)ccc2S1(=O)=O	10µM*	/	/	-3%	/
CCCN(CCC)CCCNC(=O)c1cc2c(=O)n(CC)c3ccccc3c2s1	10µM*	-2%	?	20%	-2%
CCc1ccc(OCC2NCCc3cc(OC)c(OC)cc32)cc1 (configuration not stated)	/	-11%	/	-7%	0%
Cc1ccc(C)c(SCC(=O)NCC(c2ccco2)N2CCCCC2)c1 (configuration not stated)	13µM*	-8%	?	-9%	15%
O=C(NCC(c1ccco1)N1CCCC1)c1sc2ccccc2c1Cl (configuration not stated)	/	-13%	/	-13%	24%
Cc1ccccc1NS(=O)(=O)c1cc(C(=O)N2CCCC2)ccc1C	-2%	-4%	16%	-4%	-7%
O=C(Nc1ccc(F)cc1)C1C2CCC3C(CCC21)C3(Cl)Cl (configuration not stated)	-10%[46.1 µM]	3%	?	2%	14µM*
CSc1nc(C)cc(OCC(=O)N/N=C/c2ccccc2O)n1	2.8µM*	-1%	?	43%[11.6 µM]	-21%
O=C1C(N2CCOCC2)=C(n2nnc3ccccc32)C(=O)c2ccccc21	7.9µM*	?	?	?	5%
O=C(NCc1ccccc1)c1ccc(-c2ccc(F)cc2)o1	-3%	0%	6.5µM*	-13%	-17%
COc1cc(Cl)nn(-c2ccccc2)c1=O	?	1%	-6%	11%	-5%
